Four compounds from PubChem BioAssay (EPA / NIEHS) can be followed below.

SMILES strings stand for the structures. Several values for one entry are separate records, joined by “and”; a condition that tells them apart may be missing. Equal entries are not always repeated. Inconclusive results are not listed. Where a structure was tested more than once in an assay, its records may differ in their call. Activity calls are given as the source filed them. The calls were made as follows, unless noted: active = hit-call score of the fitted dose curve at least 0.9, where 1 is the maximum; inactive = score below 0.9.

Experiment [1] concerns the target Glucocorticoid receptor (Homo sapiens) (UniProt P04150). Put plainly: ATG_GR_TRANS: Attagene TRANS-FACTORIAL HepG2 Assay for human Glucocorticoid Receptor (GR) (AID 2282978; active = hit-call score of the fitted dose curve at least 0.9, where 1 is the maximum;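 also: activators score as hits since higher reporter transcript over DMSO is fitted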). Particulars: HepG2 Attagene TRANS GR reporter, mRNA transcription. The essentials:
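In this trans-factorial format, exogenous NR-GAL4 chimeric proteins in transfected HepG2 cells regulate GAL4-UAS reporter transcription. After 24 h treatment, reporter mRNA induction relative to DMSO is read by RT-PCR and capillary electrophoresis.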

For experiment [2], the target named is Bile acid receptor (Homo sapiens) (UniProt Q96RI1). Put plainly: ATG_FXR_TRANS: Attagene TRANS-FACTORIAL HepG2 Assay for Farnesoid X Receptor (FXR) (AID 2282979; active = hit-call score of the fitted dose curve at least 0.9, where 1 is the maximum;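 also: hits raise reporter mRNA above DMSO so AC50 marks FXR activation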). Particulars: HepG2 Attagene TRANS FXR-GAL4 reporter transcription. The procedure, abridged:
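HepG2 cells transiently transfected with reporter constructs in which a chimeric FXR-GAL4 protein drives a GAL4-UAS reporter; 24 h compound exposure. Reporter mRNA measured by RT-PCR, FAM labelling, HpaI digestion and capillary electrophoresis; gain-of-signal versus DMSO.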

Experiment [3] has as its target Oxysterols receptor LXR-alpha (Homo sapiens) (UniProt Q13133). Put plainly: ATG_LXRa_TRANS: Attagene TRANS-FACTORIAL HepG2 Assay for human Liver X Receptor alpha (LXRa) (AID 2282980; active = hit-call score of the fitted dose curve at least 0.9, where 1 is the maximum). As to conditions: HepG2 Attagene TRANS reporter, LXRa transactivation. The essentials: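 HepG2 cells were transiently transfected with multiplexed reporter units driven by chimeric LXRa–GAL4 fusion proteins, then dosed for 24 h. Reporter mRNA was quantified by RT-PCR, fluorescent labelling and capillary electrophoresis; gain of signal fitted against DMSO baseline.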

The target in experiment [4] is Hepatocyte nuclear factor 4-alpha (Homo sapiens) (UniProt P41235). Kind of experiment: ATG_HNF4a_TRANS: Attagene TRANS-FACTORIAL HepG2 Assay for human Hepatocyte Nuclear Factor 4 alpha (HNF4a) (AID 2282982; active = hit-call score of the fitted dose curve at least 0.9, where 1 is the maximum). As to conditions: HepG2 HNF4a transactivation reporter, mRNA readout. The essentials: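 Cells used were human HepG2, transiently carrying GAL4-UAS reporter units read out against exogenous NR-GAL4 chimeras. Reporter transcript levels after 24 h dosing were quantified by fluorescent RT-PCR and capillary electrophoresis.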

Experiment [5] in a line: ATG_M_06_TRANS: Attagene TRANS-FACTORIAL HepG2 Assay for M06 Transcription Factor (Internal Marker) (AID 2282983; active = hit-call score of the fitted dose curve at least 0.9, where 1 is the maximum). As to conditions: HepG2 Attagene TRANS M06 internal marker reporter. The procedure, abridged:
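HepG2 cells transiently transfected with multiplexed GAL4-UAS reporter transcription units; after 24 h compound exposure, reporter mRNA measured by RT-PCR, FAM-labelled primer extension, HpaI digestion and capillary electrophoresis. Gain-of-signal fitted versus DMSO baseline; background control readout.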

The nature of experiment [6]: ATG_M_32_TRANS: Attagene TRANS-FACTORIAL HepG2 Assay for M32 Transcription Factor (Internal Marker) (AID 2282984; active = hit-call score of the fitted dose curve at least 0.9, where 1 is the maximum). As to conditions: HepG2 Attagene TRANS M32 internal marker reporter. The procedure, abridged:
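Human hepatoma HepG2, transient MRTU transfection, 24 h treatment. RNA → RT-PCR → fluorescent primer extension → HpaI digest (2 h, 37 C) → CE. Positive-direction fit vs DMSO.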

Experiment [7] has as its target Nuclear receptor subfamily 4 group A member 2 (Homo sapiens) (UniProt P43354). Put plainly: ATG_NURR1_TRANS: Attagene TRANS-FACTORIAL HepG2 Assay for human Nuclear Receptor Related Protein 1 (NURR1) (AID 2282985; active = hit-call score of the fitted dose curve at least 0.9, where 1 is the maximum). Particulars: HepG2 Attagene TRANS reporter, mRNA readout. The essentials: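 After 24 h chemical dosing, total RNA from transiently transfected HepG2 cells was reverse-transcribed and reporter cDNA PCR-amplified, FAM-labelled and analysed by capillary electrophoresis. Activity fitted in positive direction, DMSO as negative control.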

For experiment [8], the target named is Transcriptional activator Myb (Homo sapiens) (UniProt P10242). Put plainly: ATG_Myb_CIS: Attagene CIS-FACTORIAL HepG2 Assay for human Myeloblastosis (Myb) Proto-Oncogene Transcription Factor (AID 2282986). As to conditions: HepG2 Attagene CIS-FACTORIAL Myb reporter transcription; actives raise or lower the signal. The essentials: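 Steps: transfect HepG2 with cis-regulated reporter units; dose with chemical for 24 h; isolate RNA, reverse-transcribe, PCR-amplify and FAM-label reporter sequences; digest with HpaI; resolve by capillary electrophoresis. Activity fitted in both directions relative to DMSO.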

The target in experiment [9] is Nuclear respiratory factor 1 (Homo sapiens) (UniProt Q16656). Kind of experiment: ATG_NRF1_CIS: Attagene CIS-FACTORIAL HepG2 Assay for human Nuclear Respiratory Factor 1 (NRF1) Orphan Gene (AID 2282987). Particulars: HepG2 NRF1 cis-element reporter, Attagene multiplex; actives raise or lower the signal. The procedure, abridged:
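Fluorescence intensity of labelled reporter cDNA fragments, resolved by capillary electrophoresis, served as readout for NRF1 cis-element activity. Transiently transfected HepG2 cells were dosed for 24 hours; activity in either direction was fitted against DMSO negative control.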

Experiment [10] is described as follows: ATG_NFI_CIS: Attagene CIS-FACTORIAL HepG2 Assay for human Nuclear Factor I (NFI) (AID 2282989). Particulars: HepG2 cis-regulatory reporter, NFI response element transcription; actives raise or lower the signal. The essentials: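 Endogenous TF activity in HepG2 cells transiently transfected with cis-element-driven multiplexed reporter units, read 24 h after dosing. Reporter mRNA quantified by RT-PCR, 6-FAM labelling, HpaI digestion and capillary electrophoresis; bidirectional fit versus DMSO.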

Experiment [11] deals with Myc proto-oncogene protein (Homo sapiens) (UniProt P01106). Kind of experiment: ATG_Myc_CIS: Attagene CIS-FACTORIAL HepG2 Assay for human Myelocytomatosis (Myc) Proto-Oncogene Transcription Factor (AID 2282990). Particulars: HepG2, Attagene cis-reporter transcription factor activity; actives raise or lower the signal. The procedure, abridged:
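HepG2 cells transiently transfected with multiple cis-promoter-driven reporter transcription units, so endogenous TF activity is read. After 24 h compound exposure, reporter mRNA was quantified by RT-PCR, 6-FAM labelling, HpaI digestion and capillary electrophoresis; bidirectional fit versus DMSO.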

Experiment [12] is described as follows: ATG_NF_kB_CIS: Attagene CIS-FACTORIAL HepG2 Assay for human Nuclear Factor Kappa B (NF-kB) (AID 2282991). As to conditions: HepG2 Attagene cis-factorial NF-kB reporter mRNA; actives raise or lower the signal. The procedure, abridged: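 Endogenous transcription factor activity in HepG2 was captured via cis-regulated reporter constructs; after 24 h dosing, reporter mRNA was reverse-transcribed, amplified, fluorescently labelled and sized by capillary electrophoresis, with activity fitted bidirectionally relative to DMSO.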

A short description of experiment [13]: ATG_NRF2_ARE_CIS: Attagene CIS-FACTORIAL HepG2 Assay for human Nuclear Factor Erythroid 2 Related Factor 2 (NFR2) response to Antioxidant Response Elements (ARE) (AID 2282992).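 As to AC50: reporter mRNA level measured by RT-PCR and capillary electrophoresis fluorescence.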 As to conditions: HepG2 Attagene ARE/NRF2 reporter, transcription factor activity; actives raise or lower the signal. The procedure, abridged: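 HepG2 cells transiently transfected with multiplexed cis-element reporter constructs, 24 h after chemical dosing; reporter mRNA quantified by RT-PCR, fluorescent primer extension, HpaI digestion and capillary electrophoresis. Bidirectional fit relative to DMSO.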

A short description of experiment [14]: ATG_Oct_MLP_CIS: Attagene CIS-FACTORIAL HepG2 Assay for human Octamer-Binding Transcription Factor (Oct) (AID 2282993). As to conditions: HepG2 Attagene cis-factorial Oct reporter, mRNA; actives raise or lower the signal. The procedure, abridged: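 HepG2 cells transiently transfected with cis-element-driven reporter transcription units (endogenous TF activity); 24 h compound exposure. Reporter mRNA quantified by RT-PCR, 6-FAM labelling, HpaI digestion and capillary electrophoresis; bidirectional fit versus DMSO baseline.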

In experiment [15] the target is Cellular tumor antigen p53 (Homo sapiens) (UniProt P04637). Kind of experiment: ATG_p53_CIS: Attagene CIS-FACTORIAL HepG2 Assay for human p53 Transcription Factor (AID 2282994). As to conditions: HepG2 p53 cis-element reporter, Attagene mRNA; actives raise or lower the signal. The procedure, abridged: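 HepG2 cells transiently transfected with cis-regulated multiple reporter transcription units, dosed 24 h. Reporter mRNA measured by RT-PCR, 6-FAM primer extension, HpaI digestion and capillary electrophoresis; bidirectional fit relative to DMSO.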

Experiment [16] addresses Oxysterols receptor LXR-beta (Homo sapiens) (UniProt P55055). Put plainly: ATG_LXRb_TRANS: Attagene TRANS-FACTORIAL HepG2 Assay for human Liver X Receptor beta (LXRb) (AID 2282981; active = hit-call score of the fitted dose curve at least 0.9, where 1 is the maximum). Particulars: HepG2 Attagene TRANS GAL4-LXRb reporter, mRNA. The essentials: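 In this TRANS format, exogenous chimeric NR-Gal4 protein activity, not endogenous factors, drives reporter expression in transfected human HepG2 cells. Exposure lasted 24 h; reporter mRNA was read by fluorescent capillary electrophoresis.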

Experiment [17] in a line: BSK_3C_uPAR: BioMAP Diversity Plus: 3C Assay for Urokinase-type plasminogen activator receptor (uPAR) Biomarker Activity (AID 2282998). As to conditions: BioMAP 3C HUVEC, uPAR biomarker ELISA; actives raise or lower the signal. The essentials:
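Primary human umbilical vein endothelial cells, 3C system; surface uPAR measured by ELISA 24 h after dosing. Cytotoxicity via SRB total protein in parallel cultures; bidirectional fit against DMSO.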

Experiment [18] in a line: BSK_3C_VCAM1: BioMAP Diversity Plus: 3C Assay for Vascular cell adhesion molecule 1 (VCAM1) Biomarker Activity (AID 2282999). Particulars: BioMAP 3C HUVEC, VCAM1 ELISA, cytokine-stimulated; actives raise or lower the signal. The essentials:
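Human umbilical vein endothelial cells were dosed with compound for 24 h, after which cell-surface VCAM-1 was quantified by ELISA. Bidirectional curve fitting used DMSO as negative control and activity baseline.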

Experiment [19] can be described thus: BSK_4H_Eotaxin3: BioMAP Diversity Plus: 4H Assay for Eotaxin 3 Biomarker Activity (AID 2283000).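 As to outcome: CCL26 protein level quantified by ELISA in parallel with SRB cytotoxicity check.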 Particulars: primary human endothelial cells (HUVEC); actives raise or lower the signal. The procedure, abridged: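 HUVEC, 24 h post-dose, ELISA for Eotaxin-3/CCL26. Gain or loss of signal fitted bidirectionally vs DMSO baseline.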
A short description of experiment [20]: BSK_3C_TissueFactor: BioMAP Diversity Plus: 3C Assay for Tissue Factor Biomarker Activity (AID 2282997). As to conditions: BioMAP 3C HUVEC, tissue factor biomarker readout; actives raise or lower the signal. The procedure, abridged:
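Primary human umbilical vein endothelial cells in the 3C system were exposed to test chemical for 24 h, then Tissue Factor measured by ELISA. Activity was fitted bidirectionally against DMSO as negative control and baseline.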

Sequence of Nuclear respiratory factor 1 (Homo sapiens) (Q16656 whole entry, looked up, the tested form may be a part): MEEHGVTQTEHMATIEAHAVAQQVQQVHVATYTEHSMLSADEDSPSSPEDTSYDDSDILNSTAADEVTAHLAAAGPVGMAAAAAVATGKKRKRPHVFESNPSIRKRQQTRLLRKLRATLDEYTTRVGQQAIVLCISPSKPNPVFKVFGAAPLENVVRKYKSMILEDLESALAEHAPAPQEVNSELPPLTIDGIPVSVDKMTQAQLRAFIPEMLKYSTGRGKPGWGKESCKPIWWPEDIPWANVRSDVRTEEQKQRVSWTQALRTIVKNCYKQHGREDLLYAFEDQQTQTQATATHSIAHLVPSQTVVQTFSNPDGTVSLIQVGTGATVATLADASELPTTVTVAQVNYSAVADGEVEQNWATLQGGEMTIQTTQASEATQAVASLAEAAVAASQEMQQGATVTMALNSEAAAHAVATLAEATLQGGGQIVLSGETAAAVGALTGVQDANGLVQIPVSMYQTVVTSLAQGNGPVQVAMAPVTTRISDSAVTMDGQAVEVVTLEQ
Sequence of Cellular tumor antigen p53 (Homo sapiens) (P04637 whole entry, looked up): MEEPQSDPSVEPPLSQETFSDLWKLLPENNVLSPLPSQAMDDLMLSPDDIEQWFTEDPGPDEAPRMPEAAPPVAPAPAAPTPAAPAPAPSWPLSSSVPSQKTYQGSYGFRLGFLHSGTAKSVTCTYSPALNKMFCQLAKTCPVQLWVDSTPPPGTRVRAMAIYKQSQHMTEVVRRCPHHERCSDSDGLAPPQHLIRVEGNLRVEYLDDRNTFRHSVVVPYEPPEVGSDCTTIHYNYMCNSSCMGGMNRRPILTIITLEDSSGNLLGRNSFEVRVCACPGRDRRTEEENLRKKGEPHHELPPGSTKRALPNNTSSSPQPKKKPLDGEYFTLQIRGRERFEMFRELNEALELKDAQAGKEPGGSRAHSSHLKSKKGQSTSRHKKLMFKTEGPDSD
Sequence of Transcriptional activator Myb (Homo sapiens) (P10242 whole entry, looked up): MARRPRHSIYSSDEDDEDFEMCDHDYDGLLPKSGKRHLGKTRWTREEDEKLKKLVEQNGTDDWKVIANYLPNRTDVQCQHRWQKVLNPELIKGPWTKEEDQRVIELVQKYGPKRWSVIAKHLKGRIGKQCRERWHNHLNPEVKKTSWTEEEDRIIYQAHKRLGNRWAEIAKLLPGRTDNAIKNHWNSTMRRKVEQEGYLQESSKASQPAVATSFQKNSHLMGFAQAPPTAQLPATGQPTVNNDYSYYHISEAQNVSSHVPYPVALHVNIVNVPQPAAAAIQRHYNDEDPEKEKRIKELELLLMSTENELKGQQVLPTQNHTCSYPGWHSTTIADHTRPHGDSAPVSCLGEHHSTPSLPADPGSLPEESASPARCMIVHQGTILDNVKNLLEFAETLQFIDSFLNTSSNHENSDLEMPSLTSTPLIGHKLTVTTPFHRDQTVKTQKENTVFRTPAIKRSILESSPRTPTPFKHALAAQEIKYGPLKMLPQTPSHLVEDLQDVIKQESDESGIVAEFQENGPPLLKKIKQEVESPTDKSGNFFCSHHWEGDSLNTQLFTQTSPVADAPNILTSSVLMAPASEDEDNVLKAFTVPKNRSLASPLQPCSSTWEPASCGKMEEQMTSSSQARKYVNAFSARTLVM
Sequence of Bile acid receptor (Homo sapiens) (Q96RI1 whole entry, looked up, the tested form may be a part): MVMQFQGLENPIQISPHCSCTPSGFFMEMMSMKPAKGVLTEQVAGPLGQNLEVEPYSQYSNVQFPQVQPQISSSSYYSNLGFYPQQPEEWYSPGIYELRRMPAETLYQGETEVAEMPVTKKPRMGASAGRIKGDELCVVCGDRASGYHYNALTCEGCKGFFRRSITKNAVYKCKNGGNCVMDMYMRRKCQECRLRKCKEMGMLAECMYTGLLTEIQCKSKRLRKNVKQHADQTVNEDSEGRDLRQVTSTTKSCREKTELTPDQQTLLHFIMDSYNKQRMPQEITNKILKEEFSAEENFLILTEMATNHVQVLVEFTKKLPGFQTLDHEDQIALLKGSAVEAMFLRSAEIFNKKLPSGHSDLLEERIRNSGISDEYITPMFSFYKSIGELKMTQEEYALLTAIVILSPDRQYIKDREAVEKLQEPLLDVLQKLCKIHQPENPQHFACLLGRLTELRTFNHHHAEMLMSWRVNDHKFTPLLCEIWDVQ
Sequence of Oxysterols receptor LXR-alpha (Homo sapiens) (Q13133 whole entry, looked up, the tested form may be a part): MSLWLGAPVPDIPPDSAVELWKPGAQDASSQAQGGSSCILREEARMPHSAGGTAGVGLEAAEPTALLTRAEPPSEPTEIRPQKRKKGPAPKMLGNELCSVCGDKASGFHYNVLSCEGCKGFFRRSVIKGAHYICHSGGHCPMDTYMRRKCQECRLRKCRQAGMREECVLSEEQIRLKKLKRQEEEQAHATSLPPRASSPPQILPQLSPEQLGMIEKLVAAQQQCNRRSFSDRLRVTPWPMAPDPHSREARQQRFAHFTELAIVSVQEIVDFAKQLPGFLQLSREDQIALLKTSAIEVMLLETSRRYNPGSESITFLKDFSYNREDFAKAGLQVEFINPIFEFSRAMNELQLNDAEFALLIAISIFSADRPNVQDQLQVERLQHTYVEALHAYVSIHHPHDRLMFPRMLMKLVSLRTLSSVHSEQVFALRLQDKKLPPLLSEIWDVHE
Sequence of Nuclear receptor subfamily 4 group A member 2 (Homo sapiens) (P43354 whole entry, looked up): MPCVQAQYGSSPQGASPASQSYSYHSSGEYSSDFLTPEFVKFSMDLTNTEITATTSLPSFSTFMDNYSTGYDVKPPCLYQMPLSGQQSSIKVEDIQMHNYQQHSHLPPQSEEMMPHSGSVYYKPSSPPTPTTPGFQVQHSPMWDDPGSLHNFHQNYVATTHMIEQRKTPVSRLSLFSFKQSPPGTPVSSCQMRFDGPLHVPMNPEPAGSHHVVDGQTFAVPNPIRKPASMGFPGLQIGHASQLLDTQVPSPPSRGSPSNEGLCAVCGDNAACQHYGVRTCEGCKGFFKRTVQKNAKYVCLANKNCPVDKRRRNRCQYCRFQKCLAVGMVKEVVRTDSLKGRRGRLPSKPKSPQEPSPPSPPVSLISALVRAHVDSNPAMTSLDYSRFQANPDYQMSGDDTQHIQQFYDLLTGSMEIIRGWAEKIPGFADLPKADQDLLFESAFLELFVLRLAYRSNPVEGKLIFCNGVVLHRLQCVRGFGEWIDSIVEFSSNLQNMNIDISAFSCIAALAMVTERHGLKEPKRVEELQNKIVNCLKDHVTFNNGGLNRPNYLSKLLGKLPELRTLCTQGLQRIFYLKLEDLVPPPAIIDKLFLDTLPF
Sequence of Hepatocyte nuclear factor 4-alpha (Homo sapiens) (P41235 whole entry, looked up, the tested form may be a part): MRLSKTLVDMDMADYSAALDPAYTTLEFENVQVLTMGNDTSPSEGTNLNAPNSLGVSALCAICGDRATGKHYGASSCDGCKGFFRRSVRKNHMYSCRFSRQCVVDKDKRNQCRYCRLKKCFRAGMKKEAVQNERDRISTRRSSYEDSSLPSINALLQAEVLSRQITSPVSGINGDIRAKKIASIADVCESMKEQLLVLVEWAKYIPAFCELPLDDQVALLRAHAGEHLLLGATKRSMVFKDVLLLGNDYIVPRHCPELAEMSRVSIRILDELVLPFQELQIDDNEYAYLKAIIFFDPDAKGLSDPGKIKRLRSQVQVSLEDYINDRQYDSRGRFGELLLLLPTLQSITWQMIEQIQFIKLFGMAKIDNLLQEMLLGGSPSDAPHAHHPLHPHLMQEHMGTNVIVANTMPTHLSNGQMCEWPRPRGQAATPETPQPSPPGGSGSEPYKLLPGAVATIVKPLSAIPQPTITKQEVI
Sequence of Myc proto-oncogene protein (Homo sapiens) (P01106 whole entry, looked up): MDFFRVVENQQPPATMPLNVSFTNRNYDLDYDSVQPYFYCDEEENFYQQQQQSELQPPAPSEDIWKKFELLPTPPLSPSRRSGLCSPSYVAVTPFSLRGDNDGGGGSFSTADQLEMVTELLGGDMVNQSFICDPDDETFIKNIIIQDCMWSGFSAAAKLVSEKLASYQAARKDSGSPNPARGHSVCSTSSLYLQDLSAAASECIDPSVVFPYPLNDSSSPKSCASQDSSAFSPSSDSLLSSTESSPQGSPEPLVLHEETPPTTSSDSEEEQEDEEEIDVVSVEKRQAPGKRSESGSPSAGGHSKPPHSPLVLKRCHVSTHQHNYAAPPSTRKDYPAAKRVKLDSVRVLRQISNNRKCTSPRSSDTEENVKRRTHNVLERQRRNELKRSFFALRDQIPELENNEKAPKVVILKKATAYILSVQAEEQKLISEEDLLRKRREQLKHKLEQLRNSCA
Sequence of Glucocorticoid receptor (Homo sapiens) (P04150 whole entry, looked up, the tested form may be a part): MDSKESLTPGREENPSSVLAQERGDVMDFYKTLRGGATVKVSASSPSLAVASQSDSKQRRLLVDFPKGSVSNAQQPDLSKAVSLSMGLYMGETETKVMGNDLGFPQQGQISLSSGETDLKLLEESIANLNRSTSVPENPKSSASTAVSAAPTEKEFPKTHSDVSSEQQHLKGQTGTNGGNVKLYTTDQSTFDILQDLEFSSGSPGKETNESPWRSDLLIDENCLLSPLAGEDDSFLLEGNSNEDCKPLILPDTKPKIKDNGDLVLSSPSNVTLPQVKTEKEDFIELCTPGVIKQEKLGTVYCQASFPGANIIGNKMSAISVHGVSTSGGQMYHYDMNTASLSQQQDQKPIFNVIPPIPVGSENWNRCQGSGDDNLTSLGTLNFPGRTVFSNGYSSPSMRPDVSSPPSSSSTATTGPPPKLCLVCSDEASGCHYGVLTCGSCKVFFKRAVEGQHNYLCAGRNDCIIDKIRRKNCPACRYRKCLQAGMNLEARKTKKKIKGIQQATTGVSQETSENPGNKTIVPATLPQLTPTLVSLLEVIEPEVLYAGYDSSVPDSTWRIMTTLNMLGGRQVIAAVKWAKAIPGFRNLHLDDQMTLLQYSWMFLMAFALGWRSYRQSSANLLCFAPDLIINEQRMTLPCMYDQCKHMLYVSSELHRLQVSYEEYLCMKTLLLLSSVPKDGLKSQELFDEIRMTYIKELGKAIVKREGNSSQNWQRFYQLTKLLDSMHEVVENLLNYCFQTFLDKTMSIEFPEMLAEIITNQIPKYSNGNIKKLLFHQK

`C/C(=N\NC(=O)Nc1cc(F)cc(F)c1)c1ncccc1C(=O)O`: the compound was classed as inactive in [1], in experiment [2], in experiment [3], in experiment [4], in [5] and in experiment [6]. For the same compound, the compound was called inactive in experiment [7], in experiment [8], in experiment [9], in [10], in experiment [11] and in [12]. Also, the result in [13], in experiment [14] and in experiment [15] was inactive.

In the case of `FC(F)(F)C(F)(C(F)(F)F)C(F)(F)C(F)(F)CC1CO1` (configuration not stated), the compound was classed as inactive in [1], in experiment [2], in experiment [16], in experiment [4], in experiment [5] and in experiment [6]. Also, the compound was classed as inactive in experiment [8], in experiment [9], in [10], in experiment [11], in [12] and in experiment [13]. Besides, the outcome in experiment [14], in experiment [15], in experiment [17], in experiment [18] and in experiment [19] was inactive.

With `Cc1c([N+](=O)[O-])cc2c(c1[N+](=O)[O-])C(C)(C)CC2(C)C`, the result in experiment [1], in experiment [2], in experiment [3], in [5], in experiment [8] and in [9] was inactive. In addition, the compound was called inactive in experiment [10], in [13], in experiment [14], in [15] and in experiment [18]. In addition, the AC50 in [7] is 14.6 µM (active); in [11], 3.03 µM (active); in experiment [20] it was 3.62 µM (active); in experiment [17], 0.87 µM (active); in [19] it was 2.15 µM (active).

Consider `COC(=O)C(F)(F)C(F)(F)OC(F)(C(F)(F)F)C(F)(F)OC(F)=C(F)F` (configuration not stated), for which the call in [1], in experiment [2], in experiment [3], in experiment [4], in experiment [5] and in [6] was inactive. Also, the call in experiment [7], in [8], in [9], in experiment [10], in experiment [11] and in [12] was inactive. For the same compound, the outcome in experiment [14], in experiment [15], in experiment [20], in experiment [17] and in experiment [18] was inactive. The AC50 in experiment [13] is 4.38 µM (active) and 10.3 µM (active) and 5.16 µM (active); in experiment [15], 12.7 µM (active).

A word on the AC50: it is the concentration at which the activity in the assay is half-maximal.
